target: T1, Aspartate--tRNA(Asp/Asn) ligase (Mycobacterium tuberculosis (strain ATCC 25618 / H37Rv)) (UniProt P9WFW3); experiment: Assay for Asp RNA synthetase-1 from Mycobacterium tuberculosis; assay type: functional; set-up: scale not given: in the data most compounds retested in dose-response had high values; settings: 30 µM
T1 sequence (whole entry): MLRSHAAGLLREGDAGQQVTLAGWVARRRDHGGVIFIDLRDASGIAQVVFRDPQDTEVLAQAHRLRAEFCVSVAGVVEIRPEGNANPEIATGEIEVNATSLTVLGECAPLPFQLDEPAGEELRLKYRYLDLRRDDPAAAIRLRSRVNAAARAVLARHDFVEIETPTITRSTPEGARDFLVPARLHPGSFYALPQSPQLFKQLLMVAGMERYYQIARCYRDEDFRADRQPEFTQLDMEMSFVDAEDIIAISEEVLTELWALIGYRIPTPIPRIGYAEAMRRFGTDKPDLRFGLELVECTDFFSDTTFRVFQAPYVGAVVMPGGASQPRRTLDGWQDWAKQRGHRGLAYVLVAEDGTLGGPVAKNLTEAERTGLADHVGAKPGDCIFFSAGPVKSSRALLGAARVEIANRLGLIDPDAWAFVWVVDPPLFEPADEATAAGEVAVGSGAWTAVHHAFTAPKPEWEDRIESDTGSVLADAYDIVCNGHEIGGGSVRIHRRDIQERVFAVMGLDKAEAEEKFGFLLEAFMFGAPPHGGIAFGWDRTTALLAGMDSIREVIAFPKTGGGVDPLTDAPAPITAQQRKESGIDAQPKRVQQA

Compound	Percent Effect
CC(NC(=O)NCCCN(C)C)c1ccc2c(c1)CCC(=O)N2 (stereo not given)	-3.92%
COc1ncc(C2(O)CCN(Cc3c(F)cccc3F)CC2)c(OC)n1	2.49%
CNC(=O)[C@@]12CCO[C@@H]1CCN(S(=O)(=O)c1cccnc1)C2	0.229%
CN(Cc1ncc(-c2ccccc2)o1)CC1CCCN1c1cccnn1 (stereo not given)	0.259%
O=C(NC1=NCCCN1c1ccc(Cl)cc1)c1cccc(Cl)c1	8.32%
Cc1nc(COC[C@@H]2CCC[C@@]23CNCCO3)cs1	19.4%
CN(Cc1ccsc1)C(=O)CS(=O)(=O)Cc1ccc(Cl)c(Cl)c1	3.95%
COc1cccc(CNc2cnn(C)c(=O)c2Cl)c1	-6.1%
CCCc1cc(C(=O)N2CCOC(c3nc(-c4cccs4)no3)C2)no1 (stereo not given)	-0.544%
Cc1csc(CCCNC(=O)[C@H]2CNC[C@@H](C(=O)N3CCCC3)C2)n1	-3.08%
O=C(N1CCOCC1)N1CCc2ncnc(NC3CC3)c2CC1	6.32%
CC(C)N1CCn2c(nc3cc(C(N)=O)ccc32)C1	0.319%
c1csc(-c2nc(CN3CCOC(Cn4cccn4)C3)co2)c1 (stereo not given)	9.95%
CCc1ccc(CN2CCC3(CC2)CC(N2CCN(C)CC2)CO3)cc1 (stereo not given)	2.64%
CC(C)n1ccc(-c2cc(C(=O)N3CCCC3)c3ccccn23)n1	2.64%
CCN1CCC(CNCc2cc(OC)ccc2OC)C1 (stereo not given)	-3.93%
CN(C)CC1CN(c2ncnc3[nH]ccc23)CCO1 (stereo not given)	-0.0146%
O=C(CC1CN(Cc2ccccc2)CCO1)Nc1ccccc1F (stereo not given)	-4.94%
Cc1nn(C)c(C)c1CNCc1ccc(N2CCOCC2)nc1	2.11%
CCC(=O)N1CCC(c2nnc(Cn3cncn3)n2C2CC2)CC1	-3.04%
